# Measurements as given in the supplement of paper PMC8728848.
# Shown is part of a subset that was picked to be rich in the strongest signals.
# B1: B1257 (Bifidobacterium sp) (protein)
# chain: MKKSIRLVAAIAALAMTAGISACGSSTNGNQAKSDVTAQDVETALTDTSKNVELTVWAYSAKQMEPTVKAFEKKYPHIKINFVNTGAAGDHFTKFQNVVQAQKDIPDVVQMGANKFQQFAVSGALLNFANDSIEKAWSKLYTKTAWAQVHYAGGLYGAPQDATPLANYVRKDILDEHNLQVPESWEDIYNEGIKLHKEDSNKYMGILGSDISFFTNLYRSVGARLWKVNSVDDVELTMNSGKAKEFTEFLQKCLKDGVLEGGTVFTDEFNRSINDGRYATFINENWMGNTYKEQNPSLKGKMVVAAPPSWKGQPYQSSSVGSMMSVSAACPKEKQAAALAFINWLDSDKDAIQSWQDTNNGNFFMAASVYQDDENQRNKKETDGYYANDDVNAVYFDSMDKVNTDWEYLPFMSQVEVVFNDVIVPQMNENGDLVGAMAKAQQELKTYAKDNGFKVTTDAD
# Assays:
# Assay in all cases: glycan array binding signal (z-score within array); higher = stronger binding
# Conditions in all cases: glycan notation: IUPAC condensed, linker removed
# Fuc(a1-2)Gal = biological target: Fuc(a1-2)Gal
# Summary of the method: (§1)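 The binding signal is a Z-score computed within each array. Data were drawn from 3228 arrays in the Consortium for Functional Glycomics database, restricted to those with a known protein sequence. Scores were averaged over arrays of the same protein sequence at different concentrations or buffers, and over linkers, and negative values can be taken as non-binding.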
# [1] = biological target: Fuc(a1-2)Gal(b1-3)GlcNAc(b1-2)Man(a1-3)[Fuc(a1-2)Gal(b1-3)GlcNAc(b1-2)Man(a1-6)]Man(b1-4)GlcNAc(b1-4)[Fuc(a1-6)]GlcNAc
# Summary of the method: as §1
# [2] = biological target: Fuc(a1-2)Gal(b1-3)[Fuc(a1-4)]GlcNAc
# Summary of the method: as §1
# Fuc(a1-2)Gal(b1-4)Glc = biological target: Fuc(a1-2)Gal(b1-4)Glc
# Summary of the method: as §1
# [3] = biological target: Fuc(a1-2)Gal(b1-4)[Fuc(a1-3)]GlcNAc(b1-2)[Fuc(a1-2)Gal(b1-4)[Fuc(a1-3)]GlcNAc(b1-4)]Man(a1-3)[Fuc(a1-2)Gal(b1-4)[Fuc(a1-3)]GlcNAc(b1-2)Man(a1-6)]Man(b1-4)GlcNAc(b1-4)GlcNAc
# Summary of the method: as §1
# [4] = biological target: Fuc(a1-2)[Gal(a1-4)]Gal(b1-4)GlcNAc
# Summary of the method: as §1
# [5] = biological target: Fuc(a1-3)[Gal(b1-4)]GlcNAc(b1-2)Man(a1-3)[Fuc(a1-3)[Gal(b1-4)]GlcNAc(b1-2)Man(a1-6)]Man(b1-4)GlcNAc(b1-4)[Fuc(a1-6)]GlcNAc
# Summary of the method: as §1
# [6] = biological target: Fuc(a1-3)[Gal(b1-4)]GlcNAc6S
# Summary of the method: as §1
# [7] = biological target: Fuc(a1-3)[GalNAc(b1-4)]GlcNAc
# Summary of the method: as §1
# [8] = biological target: Gal(a1-3)Gal(b1-3)GlcNAc(b1-2)Man(a1-3)[Gal(a1-3)Gal(b1-3)GlcNAc(b1-2)Man(a1-6)]Man(b1-4)GlcNAc(b1-4)GlcNAc
# Summary of the method: as §1
# [9] = biological target: Gal(a1-3)Gal(b1-4)GlcNAc(b1-6)GalNAc
# Summary of the method: as §1
# Gal(a1-4)Gal(b1-4)Glc = biological target: Gal(a1-4)Gal(b1-4)Glc
# Summary of the method: as §1
# [10] = biological target: Gal(a1-4)Gal(b1-4)GlcNAc(b1-2)Man(a1-3)[Gal(a1-4)Gal(b1-4)GlcNAc(b1-2)Man(a1-6)]Man(b1-4)GlcNAc(b1-4)GlcNAc
# Summary of the method: as §1
# Gal(b1-3)GalNAc = biological target: Gal(b1-3)GalNAc
# Summary of the method: as §1
# [11] = biological target: Gal(b1-3)GalNAc(a1-3)[Fuc(a1-2)]Gal(b1-4)Glc
# Summary of the method: as §1
# [12] = biological target: Gal(b1-3)GalNAc(a1-3)[Fuc(a1-2)]Gal(b1-4)GlcNAc
# Summary of the method: as §1
# [13] = biological target: Gal(b1-3)GalNAc(b1-4)Gal(b1-4)Glc
# Summary of the method: as §1
# [14] = biological target: Gal(b1-3)GlcNAc(b1-2)Man(a1-3)[GlcNAc(b1-4)][Gal(b1-3)GlcNAc(b1-2)Man(a1-6)]Man(b1-4)GlcNAc(b1-4)GlcNAc
# Summary of the method: as §1
# [15] = biological target: Gal(b1-3)[Fuc(a1-4)]GlcNAc(b1-2)Man(a1-3)[Gal(b1-3)[Fuc(a1-4)]GlcNAc(b1-2)Man(a1-6)]Man(b1-4)GlcNAc(b1-4)[Fuc(a1-6)]GlcNAc
# Summary of the method: as §1
# Gal(b1-4)GlcNAc(b1-2)Man = biological target: Gal(b1-4)GlcNAc(b1-2)Man
# Summary of the method: as §1
# [16] = biological target: Gal(b1-4)GlcNAc(b1-2)Man(a1-3)[Man(a1-6)]Man(b1-4)GlcNAc(b1-4)GlcNAc
# Summary of the method: as §1
# [17] = biological target: Gal(b1-4)GlcNAc(b1-2)[Gal(b1-4)GlcNAc(b1-4)]Man(a1-3)[Gal(b1-4)GlcNAc(b1-2)Man(a1-6)]Man(b1-4)GlcNAc(b1-4)GlcNAc
# Summary of the method: as §1
# [18] = biological target: Gal(b1-4)GlcNAc(b1-3)Gal(b1-4)Glc
# Summary of the method: as §1
# Gal6S(b1-3)GlcNAc6S = biological target: Gal6S(b1-3)GlcNAc6S
# Summary of the method: as §1
# Gal6S(b1-4)GlcNAc6S = biological target: Gal6S(b1-4)GlcNAc6S
# Summary of the method: as §1
# [19] = biological target: GalNAc(b1-4)GlcNAc(b1-2)Man(a1-3)[GalNAc(b1-4)GlcNAc(b1-2)Man(a1-6)]Man(b1-4)GlcNAc(b1-4)GlcNAc
# Summary of the method: as §1
# [20] = biological target: GlcNAc(a1-4)Gal(b1-3)GlcNAc
# Summary of the method: as §1
# [21] = biological target: GlcNAc(a1-4)Gal(b1-4)GlcNAc(b1-3)Gal(b1-4)[Fuc(a1-3)]GlcNAc(b1-3)Gal(b1-4)[Fuc(a1-3)]GlcNAc
# Summary of the method: as §1
# [22] = biological target: GlcNAc(b1-2)Man(a1-3)[GlcNAc(b1-4)][GlcNAc(b1-2)Man(a1-6)]Man(b1-4)GlcNAc(b1-4)GlcNAc
# Summary of the method: as §1
# [23] = biological target: GlcNAc(b1-3)Gal(b1-4)GlcNAc
# Summary of the method: as §1
# [24] = biological target: GlcNAc(b1-3)[GlcNAc(b1-4)][GlcNAc(b1-6)]GlcNAc
# Summary of the method: as §1
# Kdn(a2-3)Gal(b1-4)GlcNAc = biological target: Kdn(a2-3)Gal(b1-4)GlcNAc
# Summary of the method: as §1
# [25] = biological target: Man(a1-2)Man(a1-2)Man(a1-3)Man
# Summary of the method: as §1
# [26] = biological target: Man(a1-2)Man(a1-3)[Man(a1-6)]Man(a1-6)[Man(a1-2)Man(a1-3)]Man(b1-4)GlcNAc(b1-4)GlcNAc
# Summary of the method: as §1
# [27] = biological target: Man(a1-3)[Man(a1-6)]Man(b1-4)GlcNAc(b1-4)[Fuc(a1-6)]GlcNAc
# Summary of the method: as §1
# [28] = biological target: Neu5Ac(a2-3)Gal(b1-4)GlcNAc(b1-2)Man
# Summary of the method: as §1
# [29] = biological target: Neu5Ac(a2-3)Gal(b1-4)GlcNAc(b1-3)Gal
# Summary of the method: as §1
# [30] = biological target: Neu5Ac(a2-3)Gal(b1-4)GlcNAc(b1-3)Gal(b1-4)GlcNAc(b1-3)GalNAc
# Summary of the method: as §1
# [31] = biological target: Neu5Ac(a2-3)Gal(b1-4)GlcNAc(b1-3)Gal(b1-4)GlcNAc(b1-6)[Gal(b1-3)]GalNAc
# Summary of the method: as §1
# [32] = biological target: Neu5Ac(a2-3)Gal(b1-4)GlcNAc(b1-3)GalNAc
# Summary of the method: as §1
# [33] = biological target: Neu5Ac(a2-3)Gal(b1-4)[Fuc(a1-3)]GlcNAc(b1-3)GalNAc
# Summary of the method: as §1
# [34] = biological target: Neu5Ac(a2-3)Gal6S(b1-4)[Fuc(a1-3)]GlcNAc
# Summary of the method: as §1
# [35] = biological target: Neu5Ac(a2-6)Gal(b1-4)GlcNAc(b1-3)Gal(b1-4)GlcNAc(b1-3)Gal(b1-4)GlcNAc(b1-2)Man(a1-3)[Neu5Ac(a2-6)Gal(b1-4)GlcNAc(b1-3)Gal(b1-4)GlcNAc(b1-3)Gal(b1-4)GlcNAc(b1-2)Man(a1-6)]GalNAc
# Summary of the method: as §1
# [36] = biological target: Neu5Ac(a2-6)Gal(b1-4)GlcNAc(b1-6)[Gal(b1-3)]GalNAc
# Summary of the method: as §1
# [37] = biological target: Neu5Ac(a2-6)GalNAc(b1-4)GlcNAc
# Summary of the method: as §1
# [38] = biological target: Neu5Ac(a2-6)GlcNAc(b1-4)GlcNAc
# Summary of the method: as §1
# [39] = biological target: Neu5Ac(a2-6)GlcNAc(b1-4)GlcNAc(b1-4)GlcNAc
# Summary of the method: as §1
# [40] = biological target: Neu5Ac(a2-8)Neu5Ac(a2-3)Gal(b1-3)GalNAc(b1-4)[Neu5Ac(a2-8)Neu5Ac(a2-3)]Gal(b1-4)Glc
# Summary of the method: as §1
# [41] = biological target: Neu5Gc(a2-3)Gal(b1-4)[Fuc(a1-3)]GlcNAc
# Summary of the method: as §1
binder,measurement,setting,value
B1,glycan array binding signal (z-score),Fuc(a1-2)Gal,23.9
same,glycan array binding signal (z-score),[1],0.153
same,glycan array binding signal (z-score),[2],-0.158
same,glycan array binding signal (z-score),Fuc(a1-2)Gal(b1-4)Glc,3.8
same,glycan array binding signal (z-score),[3],0.025
same,glycan array binding signal (z-score),[4],-0.086
same,glycan array binding signal (z-score),[5],0.166
same,glycan array binding signal (z-score),[6],-0.027
same,glycan array binding signal (z-score),[7],0.046
same,glycan array binding signal (z-score),[8],0.027
same,glycan array binding signal (z-score),[9],-0.213
same,glycan array binding signal (z-score),Gal(a1-4)Gal(b1-4)Glc,-0.023
same,glycan array binding signal (z-score),[10],0.48
same,glycan array binding signal (z-score),Gal(b1-3)GalNAc,0.28
same,glycan array binding signal (z-score),[11],0.314
same,glycan array binding signal (z-score),[12],-0.014
same,glycan array binding signal (z-score),[13],-0.085
same,glycan array binding signal (z-score),[14],0.324
same,glycan array binding signal (z-score),[15],0.461
same,glycan array binding signal (z-score),Gal(b1-4)GlcNAc(b1-2)Man,-0.056
same,glycan array binding signal (z-score),[16],-0.051
same,glycan array binding signal (z-score),[17],-0.081
same,glycan array binding signal (z-score),[18],0.301
same,glycan array binding signal (z-score),Gal6S(b1-3)GlcNAc6S,-0.051
same,glycan array binding signal (z-score),Gal6S(b1-4)GlcNAc6S,-0.133
same,glycan array binding signal (z-score),[19],1.83
same,glycan array binding signal (z-score),[20],-0.103
same,glycan array binding signal (z-score),[21],0.11
same,glycan array binding signal (z-score),[22],0.002
same,glycan array binding signal (z-score),[23],-0.138
same,glycan array binding signal (z-score),[24],-0.13
same,glycan array binding signal (z-score),Kdn(a2-3)Gal(b1-4)GlcNAc,-0.061
same,glycan array binding signal (z-score),[25],-0.128
same,glycan array binding signal (z-score),[26],-0.161
same,glycan array binding signal (z-score),[27],-0.128
same,glycan array binding signal (z-score),[28],0.015
same,glycan array binding signal (z-score),[29],-0.111
same,glycan array binding signal (z-score),[30],-0.094
same,glycan array binding signal (z-score),[31],-0.087
same,glycan array binding signal (z-score),[32],0.727
same,glycan array binding signal (z-score),[33],0.158
same,glycan array binding signal (z-score),[34],-0.194
same,glycan array binding signal (z-score),[35],0.344
same,glycan array binding signal (z-score),[36],-0.046
same,glycan array binding signal (z-score),[37],-0.178
same,glycan array binding signal (z-score),[38],-0.027
same,glycan array binding signal (z-score),[39],-0.081
same,glycan array binding signal (z-score),[40],-0.004
same,glycan array binding signal (z-score),[41],-0.012
